The source of these data is PubChem BioAssay.

SMILES strings stand for the structures. Calls of active or inactive are those of the source.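 How the source made its calls, unless noted: active means compound raises insulin release from rat beta cells at 5 mM glucose, no numeric limit stated; inactive means the rest.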

A short description of assay [1]: Wnt pathway potentiators raising nuclear beta-catenin – imaging, WNT3A-conditioned medium, mouse C2C12, NPC library, primary screen (AID 1117326; in the data active means nuclear beta-catenin stimulation mostly above about 4.2%, no sharp cut-off; inactive means mostly below about 10%; further: reference of the scale not given here). As to conditions: stronger effect = higher value.
A short description of assay [2]: stimulators of insulin release from INS-1E, primary screen, cell-based, 5 mM glucose, NPC library (AID 1117329). Further: reference of the scale not given here. The following applies: rat INS-1E insulin secretion, at 10 µM, stronger effect = higher value.
A short description of assay [3]: growth inhibition of GSK3B-pretreated HCT116 cells – cell-based, CellTiter-Glo, 0.2 to 20 µM (AID 1117336;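 active means compounds lowering colon cancer cell viability after pretreatment blocking the GSK3B kinase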). The following applies: HCT116 viability after GSK3B inhibitor, at 20 µM, stronger effect = higher value. (ATP-based viability assays read luminescence as a measure of living cells.)
The nature of assay [4]: inhibition of endothelial tube formation, primary screen, imaging, VEGF stimulated, CD31 staining, tube area, NPC library (AID 1117340;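 active means compound that reduces growth-factor-driven endothelial tube area in a mixed cell culture, no cutoff stated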). The following applies: VEGF-stimulated ADSC/ECFC co-culture, at 10 µM, stronger effect = higher value.
Assay [5] is described as follows: GLP1 release stimulators, primary, NCI-H716, NPC library (AID 1117341;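 active means compound raises GLP1 secretion from the human gut endocrine cells, with no numeric limit stated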; further: reference of the scale not given here). As to conditions: NCI-H716 cells, at 10 µM, stronger effect = higher value.
Assay [6] is described as follows: HCT116 colon cancer cell growth inhibition, primary screen, CellTiter-Glo luminescence, NPC library (AID 1117342;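 active means compounds that lower survival of HCT116 colon cancer cells in the luminescence readout, no numeric limit stated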). As to conditions: at 20 µM (top of the series).
The nature of assay [7]: reduced SW480 viability measured with CellTiter-Glo, NPC library, primary (AID 1117343;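 active means compounds that lower viability of the colon cancer cells in the luminescence readout, with no numeric limit stated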). As to conditions: CellTiter-Glo luminescence; at 20 µM (top of the series).
Assay [8] is described as follows: NPC library primary testing for decreased DLD-1 cell viability via CellTiter-Glo (AID 1117346;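 active means compounds that lower survival of DLD-1 colon cancer cells in the luminescence readout, no cutoff given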). The following applies: DLD-1 viability, CellTiter-Glo luminescence; at 20 µM (top of the series).

In the case of `CCCCCCCCCCOCC(O)CN` (stereo unspecified), the nuclear beta-catenin stimulation in assay [1] (at 10 µM) is 49.7% (active); in assay [1] (stimulation, at 2 µM) it was -0.2%. Also, the insulin secretion stimulation in assay [2] was 4.5% (inactive). For the same molecule, the viability decrease in assay [3] was 91.1% (active). For the same molecule, the tube area decrease in assay [4] was 65% (active). Besides, the GLP1 secretion stimulation in assay [5] was -3.3% (inactive). Besides, the inhibition of viability in assay [6] was 84.7% (active). Further, the viability decrease (inhibition) in assay [7] is 102% (active); in assay [8] it was 98.4% (active).

Regarding `Cc1cccc(C)c1NC(=O)CN1CCCC1`, the nuclear beta-catenin stimulation in assay [1] (at 10 µM) is -0.4% (inactive); in assay [1] (stimulation, at 2 µM) it was 0.7%. Moreover, in assay [2], the insulin secretion stimulation is 0.6% (inactive). Also, in assay [3], the viability decrease is 4.2% (inactive). Also, the tube area decrease in assay [4] was -6.7% (inactive). Besides, in assay [5], the GLP1 secretion stimulation is 1.1% (inactive). Also, the inhibition of viability in assay [6] is 37.9% (inactive). In addition, the viability decrease (inhibition) in assay [7] was 3.5% (inactive); in assay [8], 2.4% (inactive).

Turning to `COc1ccc(S(=O)(=O)N2c3ccc(Cl)cc3[C@@](O)(c3ccccc3Cl)[C@H]2C(=O)N2CCC[C@@H]2C(N)=O)cc1OC`, the nuclear beta-catenin stimulation was 0.6% (inactive) in assay [1] (at 10 µM) and -0.8% in assay [1] (stimulation, at 2 µM). The insulin secretion stimulation in assay [2] is 2.35% (inactive). Also, in assay [3], the viability decrease is 47.7% (inactive). Also, the tube area decrease in assay [4] was -23.5% (inactive). The GLP1 secretion stimulation in assay [5] is -0.7% (inactive). In addition, in assay [6], the inhibition of viability is 34% (inactive). For the same molecule, the figures for the viability decrease (inhibition) in assay [7] and in assay [8] were 0.4% (inactive) and 4.6% (inactive), respectively.

As to `CCN1CCCC1CN` (stereo unspecified), the nuclear beta-catenin stimulation in assay [1] (at 10 µM) was 1.1% (inactive); in assay [1] (stimulation, at 2 µM) it was 1.8%. Also, the insulin secretion stimulation in assay [2] is 4.8% (inactive). The viability decrease in assay [3] is 39.7% (inactive). Further, the tube area decrease in assay [4] is -0.3% (inactive). Moreover, the GLP1 secretion stimulation in assay [5] is 3.1% (inactive). The inhibition of viability in assay [6] is 32.2% (inactive). The figures for the viability decrease (inhibition) in assay [7] and in assay [8] were 43.3% (inactive) and 12.4% (inactive), respectively.

As to `COc1ccc(C(C#N)C(C)C)cc1OC` (stereo unspecified), the nuclear beta-catenin stimulation was -1.8% (inactive) in assay [1] (at 10 µM) and 0.3% in assay [1] (stimulation, at 2 µM). For the same molecule, the insulin secretion stimulation in assay [2] is 2.2% (inactive). The viability decrease in assay [3] is -24.5% (inactive). Moreover, the tube area decrease in assay [4] is 9.3% (inactive). Also, in assay [5], the GLP1 secretion stimulation is -3.4% (inactive). In assay [6], the inhibition of viability was 13.4% (inactive). In addition, the viability decrease (inhibition) is -4.7% (active) in assay [7] and -19.9% (inactive) in assay [8].

In the case of `O=C(O)CCCC[P+](c1ccccc1)(c1ccccc1)c1ccccc1`, the nuclear beta-catenin stimulation in assay [1] (at 10 µM) was -2.3% (inactive); in assay [1] (stimulation, at 2 µM) it was -0.2%. Also, the insulin secretion stimulation in assay [2] is 3.5% (inactive). For the same molecule, in assay [3], the viability decrease is -11% (inactive). In assay [4], the tube area decrease was 7.8% (inactive). For the same molecule, the GLP1 secretion stimulation in assay [5] was 2.8% (inactive). In addition, the inhibition of viability in assay [6] is -8.2% (inactive). Also, the viability decrease (inhibition) in assay [7] was -3.6% (inactive); in assay [8], 2.9% (inactive).

As for `Oc1ccc(C(O)CNCCCCCCNCC(O)c2ccc(O)c(O)c2)cc1O` (stereo unspecified), the nuclear beta-catenin stimulation in assay [1] (at 10 µM) was -0.7% (inactive); in assay [1] (stimulation, at 2 µM) it was -2.3%. In assay [2], the insulin secretion stimulation was 1.65% (inactive). For the same molecule, the viability decrease in assay [3] was 76.1% (active). Also, in assay [4], the tube area decrease is -0.1% (inactive). Besides, the GLP1 secretion stimulation in assay [5] was 4.5% (inactive). For the same molecule, in assay [6], the inhibition of viability is 43% (inactive). Further, the viability decrease (inhibition) in assay [7] was 42.9% (inactive); in assay [8], 40.4% (inactive).

As for `N#CC1(c2ccc(F)cc2)CCC(=O)CC1`, the nuclear beta-catenin stimulation is -0.7% (inactive) in assay [1] (at 10 µM) and -2.1% in assay [1] (stimulation, at 2 µM). Besides, in assay [2], the insulin secretion stimulation is 2.2% (inactive). Besides, the viability decrease in assay [3] was 5.9% (inactive). Also, the tube area decrease in assay [4] was 0.9% (inactive). In assay [5], the GLP1 secretion stimulation was 1.7% (inactive). For the same molecule, the inhibition of viability in assay [6] is 8.6% (inactive). In addition, the values for the viability decrease (inhibition) in assay [7] and in assay [8] were 3.1% (inactive) and -1.9% (inactive), respectively.

As to `COc1cccc(CCc2ccccc2OCC(CN(C)C)OC(=O)CCC(=O)O)c1` (stereo unspecified), the nuclear beta-catenin stimulation in assay [1] (at 10 µM) is -0.6% (inactive); in assay [1] (stimulation, at 2 µM), 3.9%. For the same molecule, the insulin secretion stimulation in assay [2] was 11.9% (inactive). Also, the viability decrease in assay [3] was 53.9% (active). For the same molecule, the tube area decrease in assay [4] is 0.9% (active). The GLP1 secretion stimulation in assay [5] was 8.6% (inactive). Further, the inhibition of viability in assay [6] is 72.9% (active). Besides, the viability decrease (inhibition) is 87.5% (active) in assay [7] and 21.8% (inactive) in assay [8].

Turning to `CC(C)C(=O)OCc1cccc(OC(=O)[C@@H]2N3C(=O)[C@@H](NC(=O)Cc4ccccc4)[C@H]3SC2(C)C)c1`, the nuclear beta-catenin stimulation in assay [1] (at 10 µM) is 0.9% (inactive); in assay [1] (stimulation, at 2 µM), -0.1%. Further, in assay [2], the insulin secretion stimulation was 2.2% (inactive). Further, the viability decrease in assay [3] is 117% (active). Besides, the tube area decrease in assay [4] was -4.7% (inactive). Besides, the GLP1 secretion stimulation in assay [5] is 3.4% (inactive). Also, the inhibition of viability in assay [6] is 123% (active). Moreover, the viability decrease (inhibition) in assay [7] is 60.1% (active); in assay [8] it was 10.1% (inactive).

For `CCCC(CCC)(C(=O)OCC)C(=O)OCC`, the nuclear beta-catenin stimulation in assay [1] (at 10 µM) was -1.3% (inactive); in assay [1] (stimulation, at 2 µM), -2.9%. Further, the insulin secretion stimulation in assay [2] was 2.1% (inactive). Besides, the viability decrease in assay [3] is 11.4% (inactive). In assay [4], the tube area decrease was -3.8% (inactive). For the same molecule, in assay [5], the GLP1 secretion stimulation was 3.5% (inactive). Further, the inhibition of viability in assay [6] is 12.2% (inactive). Moreover, the viability decrease (inhibition) in assay [7] is 1.4% (inactive); in assay [8], -4.9% (inactive).

For `CCCCCCCCCCCCCCCCCCCCCC(=O)Nc1ccn([C@@H]2O[C@H](CO)[C@@H](O)[C@H]2O)c(=O)n1`, the nuclear beta-catenin stimulation was 4.1% (inactive) in assay [1] (at 10 µM) and -0.9% in assay [1] (stimulation, at 2 µM). In assay [2], the insulin secretion stimulation was 3.05% (inactive). Moreover, the viability decrease in assay [3] is 48.1% (inactive). Also, the tube area decrease in assay [4] is 51.7% (active). Further, the GLP1 secretion stimulation in assay [5] was -1.6% (inactive). Moreover, in assay [6], the inhibition of viability is 39.5% (inactive). For the same molecule, the viability decrease (inhibition) in assay [7] is 40.5% (inactive); in assay [8], 15% (inactive).

`COc1ccc(CC2c3cc(OC)c(OC)cc3CCN2CCC(=O)OCCCCCOC(=O)CCN2CCc3cc(OC)c(OC)cc3C2Cc2ccc(OC)c(OC)c2)cc1OC` (stereo unspecified): the nuclear beta-catenin stimulation was -1.1% (inactive) in assay [1] (at 10 µM) and 0.5% in assay [1] (stimulation, at 2 µM). Besides, the insulin secretion stimulation in assay [2] is 2.2% (inactive). Also, in assay [3], the viability decrease was -6.9% (inactive). In addition, the tube area decrease in assay [4] was -3.5% (inactive). Further, the GLP1 secretion stimulation in assay [5] was -3.9% (inactive). Moreover, the inhibition of viability in assay [6] was -6.4% (inactive). The viability decrease (inhibition) was 39.7% (inactive) in assay [7] and -10.6% (inactive) in assay [8].

Turning to `CN1N=C(C(N)=O)CCC1=O`, the nuclear beta-catenin stimulation was 1.1% (inactive) in assay [1] (at 10 µM) and 1.9% in assay [1] (stimulation, at 2 µM). The insulin secretion stimulation in assay [2] is 1.05% (inactive). The viability decrease in assay [3] is 3.8% (inactive). The tube area decrease in assay [4] was 1.5% (inactive). In addition, the GLP1 secretion stimulation in assay [5] was 2.5% (inactive). In assay [6], the inhibition of viability is 15.3% (inactive). In addition, the viability decrease (inhibition) is -11.3% (inactive) in assay [7] and 10.1% (inactive) in assay [8].
